# This is a sample that favours compounds with a hit; in the whole collection about 19% have one here.
# DT40 TDP1 no CPT: qHTS for Inhibitors of human tyrosyl-DNA phosphodiesterase 1 (TDP1): qHTS in cells in absence of CPT; DT40 Tdp1-/- hTDP1 cells, no CPT, ATP luminescence, 48 h; Potency, µM (top dose mostly 46.2 µM), for the others: top-dose activity change, negative = growth inhibition, actives largely listed as inhibitors; hit rate 15% among 420,000; AID 686978, 2013; further: potency means the concentration at half of the fitted maximal effect; nearly all actives have a fitted effect of over 55% in size
#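 Camptothecin absent (DMSO only). Human TDP1-complemented DT40 knockout cells, 400 cells/well, 37 °C for minimum 48 hr; ATP measured via CellTiter-Glo, 30 min dark incubation, luminescence.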
# HT1080-NT tox: kills 2HG-producing HT-1080-NT fibrosarcoma cells; Potency, µM (titrated, usually from 46.1 µM), inactives show at the top dose activity, negative = less viability, actives largely listed as cytotoxic; hit rate 1.6% among 360,000; HT-1080-NT fibrosarcoma viability, CellTiter-Glo ATP luminescence, 48 h;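 further: NT is the 2HG producing partner of a matched IDH1 knockdown line; potency means the concentration at half of the fitted maximal effect; 0% = DMSO-treated cells and -100% = media-only wells without cells; nearly all actives have a fitted effect of over 55% in size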
#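 HT-1080-NT fibrosarcoma cells (2HG-overproducing), 750 cells/well in RPMI with 5% FBS, dosed after 2 h and incubated 48 h at 37C. CellTiter-Glo luminescence normalized to DMSO and no-cell wells; concentration-response curves fitted and classed.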
# uPA surface inh: blocks generation of uPA at the cell surface | cell surface uPA generation assay, qHTS | Potency, µM (series often up to 38.3 µM), for inactives: top-dose activity change, negative = inhibition, hits mostly inhibitors | hit rate 0.31% among 330,000 | AID 540303; active means well fitted inhibition curve with a large enough effect; inconclusive means small, poorly fitted or top-dose-only effect; inactive means no such curve, though single readings can be large or run the other way; tested in mouse RAW 264.7 cells; further: potency means the concentration at half of the fitted maximal effect; nearly all actives have a fitted effect of over 55% in size
# HT1080 IDH1KD tx: HT-1080 IDH1 knockdown cell toxicity (counter line). Potency, µM (highest dose often 46.1 µM), for inactives: top-dose activity, negative = toxicity, actives largely listed as cytotoxic. HT-1080 IDH1 knockdown viability, ATP luminescence, 48 h. hit rate 2% among 360,000;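 further: potency means the concentration at half of the fitted maximal effect; 0% = DMSO wells and -100% = cell-free medium wells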
#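 % activity derives from luminescence (CellTiter-Glo), normalised to DMSO and no-cell wells. HT-1080-IDH1KD cells, 750/well, had 48 h compound exposure at 37 °C.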
# TDP1 cell CPT: growth inhibition of DT40 Tdp1-/-;hTDP1 cells with camptothecin (screen for TDP1 inhibitors); chicken DT40 Tdp1-/-;hTDP1 cells + 20 nM CPT, ATP luminescence, 48 h; hit rate 12% among 420,000; Potency, µM (titrated, usually from 46.2 µM), for the others: at the top dose activity change, negative = growth inhibition, most hits filed as inhibitors; further: potency means the concentration at half of the fitted maximal effect; nearly all actives have a fitted effect of over 55% in size
#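 Chicken DT40 Tdp1-/- cells complemented with human TDP1, 400 cells/well, exposed to compounds plus 20 nM camptothecin for at least 48 h at 37 C; viability read as ATP content by CellTiter-Glo luminescence.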
# IL1B secr inh: inhibitors of inflammasome signaling (IL-1 beta secretion) | THP-1 LPS/ATP IL-1B secretion, AlphaLISA, 16 h; active compounds read low | activity change, % at 57.5 µM | hit rate 4.7% among 360,000; in the data active means activity change below about -50%; inconclusive means mostly about -30% to -49%
#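 Secreted IL-1B measured by AlphaLISA bead assay after 16 h compound exposure of THP-1 cells; compounds (final up to 57.5 uM) added 1 h before LPS (250 ng/mL) and ATP (1.25 mM) stimulation; lower signal means less secretion.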
# The depositor's hits bear a star; ? = inconclusive; . = no result given; [ ] = remark or other dose. Unless noted, the call rests on the fitted dose curve; in most records, active means well fitted curve in the direction sought with a large enough effect; inconclusive means small, poorly fitted or top-dose-only effect, or another doubt; inactive means no such curve, though single readings can be large; an effect the other way counts as inactive or inconclusive. Unless noted, on the % scale 0 is the no-effect control and ±100 the full control effect.
SMILES,DT40 TDP1 no CPT,HT1080-NT tox,uPA surface inh,HT1080 IDH1KD tx,TDP1 cell CPT,IL1B secr inh
O=C(c1ccoc1)N1CCN(c2cc(-c3ccncc3)nc3cc(-c4cccc(Cl)c4)nn23)CC1,5.8µM*,0%,.,1%,13µM*,-11
Cc1cccc(C(O)c2ncc(-c3ccc(F)cc3)[nH]2)c1C (stereo not drawn),?,2%,.,-17%,?,-20
CN(/N=C/c1c[nH]c2ccccc12)c1cnn(-c2ccc(F)c(Cl)c2)c(=O)c1Cl,26µM*,1%,-2%,-17%,26µM*,42
Cc1ccccc1C(=O)Nc1c(C(=O)N(CCN(C)C)Cc2ccco2)oc2ccccc12,?,-18%,-18%,?,?,0
Cn1nnnc1SCCCNCc1cc(Cl)ccc1OCc1ccccc1F,8.2µM*,.,.,.,21µM*,.
COc1ccc(CCn2c(=S)[nH]c(=O)c3c(C)cc(C)nc32)cc1OC,-19%,11%,.,28%,2%,.
CN(C(=O)c1ccco1)c1nc(-c2ccc(F)cc2)cs1,-15%,27%,2%,18%,9%,-17
Cc1ccc2oc(=O)c(/C=C(\O)c3ccco3)nc2c1,-24%,-6%,-9%,-25%,3%,.
CC(C)COc1ccc(C(=O)Nc2cccc(-c3nc4ccccc4[nH]3)c2)cc1,21µM*,.,.,.,18µM*,.
CCc1ccccc1NC(=O)CCc1c(C)nn(-c2ccc(N3CCOCC3)nn2)c1C,4%,7%,6%,-4%,-13%,-7
Cc1ccc([C@H]2C[C@@H](O)[C@H](n3cc(C4CC4)nn3)CN2C(=O)c2cccs2)cc1,21µM*,-5%,.,0%,?,-2
O=C(NC1=NCCS1)c1cc(-c2cccnc2)nc2ccccc12,21µM*,-8%,1%,-20%,16µM*,1
Cc1cc(C)nc(N/N=C/C2=C(N3CCOCC3)C(=C\c3ccc(Cl)cc3)/CC2)n1,16µM*,-23%,-3%,-23%,23µM*,-25
CC[C@]12c3[nH]c4cc(CCC(=O)N(C)C)ccc4c3CCN1C(=O)[C@@H](CC(=O)NC/C=C(\C)CCC=C(C)C)C[C@@H]2C(=O)N1CCN(C(=O)C2CC2)CC1,6.5µM*,0%,?,-16%,8.2µM*,-18
CCC(=O)N(c1nnc(SC(C)C(=O)Nc2ccc(N3CCOCC3)cc2)s1)C1CC1 (stereo not drawn),-21%,-2%,.,5%,-4%,-9
COc1ccc(Br)cc1/C=C/C(=O)Nc1c(C)cccc1C,23µM*,2%[9.24 µM],.,?,?,-13
O=C(NCCc1ccccc1)C1CCC(CNS(=O)(=O)c2ccccc2)CC1 (stereo not drawn),15%,-3%,0%,-11%,-29%,62
CCC(C)c1ccc(O[C@@H]2O[C@H](CO)[C@@H](O)[C@H](O)[C@H]2NC(C)=O)cc1 (stereo partly drawn),5%[9.04 µM],.,.,.,-5%[9.04 µM],.
Cc1ccc(CNc2ccc3c(c2)ncn3C(C)(C)C)cc1,?,-24%,0%,-22%,?,-20
CCOC(=O)CSc1nsc(SCC(=O)OCC)c1C#N,-10%,4%,-1%,0%,-10%,?
CCc1nc(SCC(=O)Nc2ccccc2Cl)n[nH]1,-18%,5%,2%,1%,23%,13
CC1=CC2=NC(=O)/C(=C\c3cccn3CCOc3ccccc3C)C(=N)N2O1,?,?,-3%,?,21µM*,?
Cn1c(SCC(=O)Nc2ccccc2)nnc1-c1ccccc1,-15%,.,.,.,-19%,.
O=C1Nc2cc(C(=O)NCCCN3CCCC3)ccc2S/C1=C/c1ccccc1F,?,8%,-11%,4%,18µM*,?
C[C@@H]1CCCCO[C@@H](CN(C)Cc2ccc(C(F)(F)F)cc2)[C@@H](C)CN([C@H](C)CO)C(=O)c2cc(N(C)C)ccc2O1,23µM*,-28%,.,-29%,23µM*,-53*
SMILES,DT40 TDP1 no CPT,HT1080-NT tox,uPA surface inh,HT1080 IDH1KD tx,TDP1 cell CPT,IL1B secr inh
COc1ccc(OC)c(S(=O)(=O)N2CCN(C34CC5CC(CC(C5)C3)C4)CC2)c1,16µM*,-5%,-3%,-10%,?,-1
COc1cc2c(cc1OC)CN(C(=O)CSC1=NCCS1)CC2,21µM*,-9%,.,-9%,?,-3
COc1cccc(NC(=O)CN(C)C(=O)c2cc(-c3ccccc3)nc3ccc(C)cc23)c1,10µM*,?,2%,-11%,13µM*,-5
COc1ccc(CNC[C@H]2O[C@@H](n3ccc(=O)[nH]c3=O)[C@H](O)[C@@H]2O)cc1,-12%,0%,.,6%,9%,5
Cc1sc2ccccc2[n+]1CC(=O)c1ccccc1,18µM*,2%,-30%,-4%,?,?
COc1ccc(-c2nn(C)c3sc(C(=O)NCc4ccco4)cc23)cc1OC,21µM*,?,6%,21%,?,-5
N#C/C(=C(/O)c1ccc([N+](=O)[O-])cc1)c1nc2ccccc2[nH]1,?,-4%,-2%,-5%,-9%,-6
CCc1c(C)c2ccccc2[nH]c1=O,?,.,.,.,-23%,.
CCOc1ccc(C(c2c(NC(=O)c3ccco3)sc(C)c2C)N2CCOCC2)cc1 (stereo not drawn),?,8%[9.24 µM],-25%,-21%,23µM*,?
CN1C(=O)C(O)(c2nnc(-c3ccccc3)o2)c2ccccc21 (stereo not drawn),9%,15%,0%,15%,5%,-10
COc1ccc(CNC(=O)C2(C)Cc3c(-c4cccc(C(N)=O)c4)ccnc3O2)cc1OC (stereo not drawn),?,-10%,.,-13%,-4%,5
CC(=O)Nc1ccc(NC(=O)C(C)OC(=O)C2(c3ccccc3F)CCCC2)cc1 (stereo not drawn),?,4%[9.24 µM],-12%,-26%,?,61
Cc1ccc([N+](=O)[O-])cc1S(=O)(=O)N1CCN(C)CC1,3%,4%,-2%,-22%,14%,20
Cc1ccc(CN2C(=O)CCC2(C)c2nnnn2Cc2ccccc2)cc1 (stereo not drawn),-15%,8%,.,7%,-12%,9
O=C(CSc1nnc2[nH]c(=O)cc(-c3ccccc3)n12)Nc1ccc(OC(F)(F)F)cc1,5%,.,.,.,-4%,.
COc1ccc(Cl)c2c1[nH]c1nc(SCc3ccccn3)nnc12,26µM*,-21%,-1%,-26%,?,-82*
COc1ccc(OC)c(/C=C/c2ccnc3ccccc23)c1,4.6µM*,?,-12%,?,3.7µM*,-76*
NC(c1csc(Nc2ccc(C(=O)c3ccccc3)cc2)n1)c1ccccc1Cl (stereo not drawn),?,?,.,?,21µM*,-7
CN(C)CCN(C(=O)c1ccccc1Cl)c1nc2c(Cl)cccc2s1,?,-5%,5%,0%,?,-69*
C=CCn1c(=O)c2ccccc2n2c(SCC(=O)Nc3sc(C(=O)N(CC)CC)c(C)c3C(=O)OCC)nnc12,15µM*,-11%,-4%,-16%,23µM*,-17
